Measurements as given in PubChem BioAssay (Tox21).
“And” between values parts separate entries of the source, which are not always exact repeats. Equal entries are not always repeated. Inconclusive results are not listed. The source made the active and inactive calls. Unless noted, calls come from the whole dose curve; as a rule, active = well fitted curve in the direction sought with a large enough effect in the repeat runs; inconclusive = weak or mixed curves; inactive = no such curve, though single readings can be large; an effect the other way counts as inactive or inconclusive.

Assays:
[1] = qHTS assay to identify small molecule agonists of H2AX (AID 1224845; active = well fitted activation curve with a large enough effect in the signal ratio in the repeat runs, not every such curve was filed as active; the % refers to the signal ratio; note: potency is the fitted concentration of half-maximal effect)
Outline: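 Wild-type CHO-K1 cells plated overnight, then exposed 3 hr at 37C to compounds at 15 concentrations (0.76% DMSO). Lysed, then HTRF anti-pH2AX(S139)-cryptate/anti-H2AX-d2 detection after 24 hr at room temperature; emissions 665 and 620 nm.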

[2] = qHTS assay to identify small molecule agonists of the hypoxia (HIF-1) signaling pathway (AID 1224846; active = well fitted activation curve with a large enough effect in the signal ratio in the repeat runs, not every such curve was filed as active; the % refers to the signal ratio)
Outline: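 Steps: seed ME-180 HRE-bla cells (2,000/well, 0.5% dialyzed FBS); incubate 5 hrs at 37C; pin-transfer compounds or DMSO; incubate 17 hrs; add LiveBLAzer B/G substrate CCF4-AM; measure reporter activation by FRET.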

[3] = qHTS assay to identify small molecule agonists of H2AX - cell viability counter screen (AID 1224847; calls by dose curve; note: nearly all actives have a fitted effect of over 30% in size; note: potency is the fitted concentration of half-maximal effect)
Outline: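 Wild-type CHO-K1 cells (10% FBS medium) were plated overnight at 37C, exposed to compounds at 15 concentrations for 3 hr at 37C (0.76% DMSO final), and viability was read as CellTiter-Glo luminescence after 30 min at room temperature.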

[4] = qHTS RealTime-Glo MT Cell Viability Assay in HepG2 cells - 24 hour (AID 1224867); note: nearly all actives have a fitted effect of over 50% in size; note: potency is the fitted concentration of half-maximal effect
Outline: (§1)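 Cells + NanoLuc/prosubstrate dispensed (600 cells/well) → 5 h at 37 C/5% CO2 → compounds in DMSO transferred → 40 h incubation at 37 C, luminescence read at 0, 8, 16, 24, 32, 40 h.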

[5] = qHTS RealTime-Glo MT Cell Viability Assay in HEK293 cells - 32 hour (AID 1224868); note: nearly all actives have a fitted effect of over 50% in size; note: potency is the fitted concentration of half-maximal effect
Outline: (§2)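 Tox21 10K qHTS, HEK293, 600 cells/well, RealTime-Glo reagent co-dispensed with cells; 5 h preincubation, compound by pintool, 37 C, luminescence at 0–40 h.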

[6] = A CellTox Green Cytotoxicity Assay to monitor cytotoxicity in HEK293 cells - 40 hour (AID 1224871); note: nearly all actives have a fitted effect of over 45% in size; note: potency is the fitted concentration of half-maximal effect
Outline: (§3)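 Cytotoxicity was tracked continuously in HEK293 cells by a DNA-binding dye excluded from viable cells. Compounds were transferred in DMSO 5 h after seeding; fluorescence was recorded at intervals up to 40 h.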

[7] = qHTS RealTime-Glo MT Cell Viability Assay in HepG2 cells - 8 hour (AID 1224873); note: nearly all actives have a fitted effect of over 55% in size; note: potency is the fitted concentration of half-maximal effect
Outline: (§4)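 HepG2 cells mixed with RealTime-Glo MT reagents (NanoLuc plus cell-permeant prosubstrate) were seeded at 600 cells/well, incubated 5 h at 37 C/5% CO2, then pinned with compounds in DMSO; nonlytic luminescence tracked viability during 40 h treatment.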

[8] = qHTS RealTime-Glo MT Cell Viability Assay in HEK293 cells - 40 hour (AID 1224874); conditions: RealTime-Glo luminescence; max response: stronger effect = lower value; note: nearly all actives have a fitted effect of over 50% in size; note: potency is the fitted concentration of half-maximal effect
Outline: (§5)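 Nonlytic bioluminescent viability monitoring. HEK293 at 600 cells/well with reagent; 5 h settle; compound transfer by pintool; plates held at 37 C and read at set time points.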

[9] = A CellTox Green Cytotoxicity Assay to monitor cytotoxicity in HEK293 cells - 24 hour (AID 1224875); note: nearly all actives have a fitted effect of over 45% in size; note: potency is the fitted concentration of half-maximal effect
Outline: as §3

[10] = A CellTox Green Cytotoxicity Assay to monitor cytotoxicity in HepG2 cells - 16 hour (AID 1224876); note: nearly all actives have a fitted effect of over 45% in size; note: potency is the fitted concentration of half-maximal effect
Outline: (§6)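 Real-time, homogeneous cytotoxicity readout: dead-cell DNA staining by CellTox Green in HepG2 monolayers, fluorescence measured at timed intervals up to 40 h of continuous compound exposure.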

[11] = qHTS RealTime-Glo MT Cell Viability Assay in HepG2 cells - 32 hour (AID 1224877); note: nearly all actives have a fitted effect of over 55% in size; note: potency is the fitted concentration of half-maximal effect
Outline: as §1

[12] = A CellTox Green Cytotoxicity Assay to monitor cytotoxicity in HepG2 cells - 24 hour (AID 1224878); note: nearly all actives have a fitted effect of over 45% in size; note: potency is the fitted concentration of half-maximal effect
Outline: as §6

[13] = A CellTox Green Cytotoxicity Assay to monitor cytotoxicity in HepG2 cells - 40 hour (AID 1224879); note: nearly all actives have a fitted effect of over 40% in size; note: potency is the fitted concentration of half-maximal effect
Outline: as §6

[14] = qHTS RealTime-Glo MT Cell Viability Assay in HEK293 cells - 0 hour (AID 1224880)
Outline: as §5

[15] = A CellTox Green Cytotoxicity Assay to monitor cytotoxicity in HEK293 cells - 32 hour (AID 1224881); note: nearly all actives have a fitted effect of over 40% in size; note: potency is the fitted concentration of half-maximal effect
Outline: as §3

[16] = A CellTox Green Cytotoxicity Assay to monitor cytotoxicity in HEK293 cells - 0 hour (AID 1224869); note: nearly all actives have a fitted effect of over 50% in size
Outline: as §3

[17] = qHTS RealTime-Glo MT Cell Viability Assay in HepG2 cells - 40 hour (AID 1224870); note: nearly all actives have a fitted effect of over 50% in size; note: potency is the fitted concentration of half-maximal effect
Outline: as §4

[18] = qHTS RealTime-Glo MT Cell Viability Assay in HEK293 cells - 16 hour (AID 1224872); note: nearly all actives have a fitted effect of over 50% in size; note: potency is the fitted concentration of half-maximal effect
Outline: as §2

[19] = qHTS assay to identify small molecule antagonists of the estrogen related receptor (ERR) signaling pathway from Tox21 library (AID 1224848); note: nearly all actives have a fitted effect of over 50% in size; note: potency is the fitted concentration of half-maximal effect
Outline: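 Cells: ERR line, 2,000/well; 6 h preincubation 37 C/5% CO2. Cpd in DMSO via pin tool; 18 h, 37 C. ONE-Glo, 30 min RT, luminescence.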

[20] = qHTS assay to identify small molecule agonists of the estrogen related receptor (ERR) signaling pathway from Tox21 library (AID 1224849; calls by dose curve; note: nearly all actives have a fitted effect of over 15% in size); conditions: ERR reporter cell line, ONE-Glo luciferase, 18 h
Outline: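 Agonist signal is luciferase luminescence from an ERR reporter cell line treated 18 h at 37 C with DMSO-dissolved compounds, read 30 min after ONE-Glo addition at room temperature.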

[21] = at 92.4 µM (top of the series) unless noted
% is set by controls: 0 for no effect and ±100 for the full control effect.

CC(C)C(C)(C)C(C)(C)C(C)(C)S
inactive: Potency [1] | Potency [2] | Potency [3] | Potency [4] | Potency [5] | Potency [6] | Potency [7] | max response [8] 0.74% | Potency [9] | Potency [10] | Potency [11] | Potency [12] | Potency [13] | Potency [14] | Potency [15]

CC(=O)OCC(C)OC(C)=O (stereo unspecified)
inactive: Potency [1] | Potency [2] | Potency [4] | Potency [5] | Potency [16] | Potency [17] | Potency [6] | Potency [18] | Potency [7] | max response [8] -0.171% | Potency [9] | Potency [10] | Potency [11] | Potency [12] | Potency [13] | Potency [14] | Potency [15]

CC(C)(C)C(=O)OCOC(=O)C1N2C(=O)CC2S(=O)(=O)C1(C)C (stereo unspecified)
inactive: Potency [1] | Potency [2] | Potency [3] | Potency [4] | Potency [5] | Potency [16] | Potency [17] | Potency [6] | Potency [18] | Potency [7] | max response [8] 5.75% | Potency [9] | Potency [11] | Potency [13] | Potency [14] | Potency [15]

Nc1c(Cl)cc(Cl)cc1Cl
inactive: Potency [1] | Potency [2] | Potency [3] | Potency [4] | Potency [5] | Potency [16] | Potency [17] | Potency [18] | Potency [7] | max response [8] -15.4% | Potency [10] | Potency [14]

CC(C)(C)CC(C)(C)c1ccc(OCCOCC[N+](C)(C)Cc2ccccc2)cc1
inactive: Potency [1] | activity change, positive = activation ([20]; at 42.5 µM (top of the series)) -58.4% | activity change, positive = activation ([20]; at 92.4 µM (top of the series)) -70.8% | Potency [16]
active: Potency [3] 101 µM and 49.2 µM | Potency [19] 6.85 µM and 5.96 µM | Potency [4] 48.9 µM and 9.52 µM | Potency [5] 12.3 µM and 9.52 µM | Potency [17] 24.5 µM and 9.52 µM | Potency [18] 24.5 µM and 21.3 µM | Potency [8] 9.76 µM and 8.49 µM | Potency [10] 48.9 µM and 19 µM | Potency [11] 34.6 µM and 9.52 µM | Potency [12] 38.9 µM and 15.1 µM | Potency [13] 24.5 µM and 10.7 µM | Potency [15] 38.9 µM and 21.3 µM

Fc1ccc([C@@H]2CCNC[C@H]2COc2ccc3c(c2)OCO3)cc1
active: Potency [10] 23.9 µM | Potency [12] 26.8 µM | Potency [13] 26.8 µM
inactive: Potency [1] | Potency [2] | Potency [3] | Potency [16] | Potency [18] | Potency [7] | Potency [9]

CCCCCCCCOc1ccccc1C(=O)Nc1ccc(C(=O)OCC[N+](C)(CC)CC)cc1
active: Potency [3] 24.7 µM | Potency [5] 19 µM | Potency [6] 26.8 µM | Potency [8] 21.3 µM | Potency [9] 23.9 µM | Potency [10] 23.9 µM | Potency [12] 26.8 µM | Potency [13] 23.9 µM | Potency [15] 23.9 µM
inactive: Potency [1] | Potency [2] | Potency [16] | Potency [17]

Oc1c(Cl)cc(Cl)c2cccnc12
inactive: Potency [3] | activity change, positive = activation [20, 21] -66% [at 42.5 µM] | Potency [4] | Potency [16] | Potency [17] | Potency [18] | Potency [7] | Potency [9] | Potency [10] | Potency [11] | Potency [14]
active: Potency [1] 39.1 µM | Potency [19] 9.44 µM | Potency [6] 9.52 µM | Potency [8] 8.49 µM | Potency [13] 8.49 µM | Potency [15] 5.35 µM

CNCc1cc(F)ccc1Oc1ccc(Cl)c(Cl)c1
active: Potency [3] 45 µM | Potency [19] 48.6 µM | Potency [4] 49 µM | Potency [5] 43.6 µM | Potency [6] 49 µM | Potency [8] 43.6 µM | Potency [9] 49 µM | Potency [11] 54.9 µM | Potency [12] 49 µM | Potency [13] 49 µM | Potency [15] 49 µM
inactive: Potency [1] | activity change, positive = activation [20, 21] -40.3% | Potency [16]

C[C@H](CCC(=O)O)[C@H]1CC[C@H]2[C@@H]3CC[C@@H]4C[C@H](O)CC[C@]4(C)[C@H]3CC[C@]12C
active: Potency [1] 89.4 µM and 56.6 µM | Potency [3] 100 µM and 80 µM
inactive: Potency [19] | activity change, positive = activation [20, 21] -9.3% and -27.2% | Potency [4] | Potency [5] | Potency [16] | Potency [17] | Potency [6] | Potency [18] | Potency [7] | max response [8] -16.2% and -15.3% | Potency [9] | Potency [14] | Potency [15]

CC[C@H]1O[C@]2(CC[C@@H]1C)C[C@@H]1C[C@@H](C/C=C(\C)C[C@@H](C)/C=C/C=C3\CO[C@@H]4[C@H](O)C(C)=C[C@@H](C(=O)O1)[C@]34O)O2
inactive: activity change, positive = activation [20, 21] -67.4% | Potency [16] | Potency [14]
active: Potency [1] 44.6 µM | Potency [3] 50 µM | Potency [19] 30.4 µM | Potency [4] 43.3 µM | Potency [5] 24.3 µM | Potency [17] 43.3 µM | Potency [6] 43.3 µM | Potency [18] 38.5 µM | Potency [7] 48.5 µM | Potency [8] 24.3 µM | Potency [9] 48.5 µM | Potency [10] 48.5 µM | Potency [11] 43.3 µM | Potency [13] 27.3 µM | Potency [15] 48.5 µM

Cc1cc(CCN2CCN(c3nsc4ccccc34)CC2)cc2c1NC(=O)CC2(C)C
active: Potency [3] 113 µM | Potency [19] 5.45 µM | Potency [4] 54.9 µM | Potency [5] 7.76 µM | Potency [6] 49 µM | Potency [18] 13.8 µM | Potency [8] 6.92 µM | Potency [9] 49 µM | Potency [11] 54.9 µM | Potency [15] 49 µM
inactive: Potency [1] | activity change, positive = activation [20, 21] -74.7% | Potency [16]
